# Bioassay records as filed in PubChem BioAssay.
# PAFAH1B3 inh – blocks human PAF acetylhydrolase 1B catalytic subunit 3. Q15102. recombinant PAFAH1B3, FP-rhodamine probe, fluorescence polarization. inhibition, % at 3.39 µM. 340,000 compounds, 0.28% hits. AID 492972;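 active = inhibition above the screen-wide average of all tested compounds plus 3 SD, cut at about 25% in these data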;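 note: 0% = enzyme with DMSO only and 100% = wells lacking PAFAH1B3 protein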
# PAFAH1B2 inh – PAFAH1B2 (human) inhibition | 340,000 compounds, 1.2% hits | inhibition, % at 3.39 µM | AID 492953 | recombinant PAFAH1B2, FP-rhodamine activity probe, fluorescence polarization | P68402;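 active = inhibition above the mean of all tested compounds plus 3 SD, cut at about 24% in these data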;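 note: 0% = enzyme with DMSO and 100% = wells lacking PAFAH1B2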
# DSG3 Ab inh – blocks pemphigus antibody binding to human desmoglein-3; AID 588358; DSG3-coupled beads, scFv-anti-DSG3-GFP binding, flow cytometry; hits give low values; P32926; 310,000 compounds, 0.48% hits; binding (percent of control), % at 10 µM;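 active = binding more than 3 SD below its plate's average and above zero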;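 note: hits lower antibody fragment binding to DSG3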
# PAFAH2 inh – inhibitors of human PAFAH2; inhibition, % at 3.39 µM; 340,000 compounds, 0.99% hits; AID 492956; Q99487; recombinant PAFAH2, FP-rhodamine activity probe, fluorescence polarization;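 active = inhibition above the mean over all tested compounds plus 3 SD, cut at about 30% in these data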;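 note: inhibitors block probe labeling of enzyme so polarization drops; 0% = enzyme with DMSO and 100% = wells lacking PAFAH2 protein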
# pPAFAH FP inh – pPAFAH (human) enzyme inhibition. AID 463082. 330,000 compounds, 1.5% hits. inhibition, % at 3.39 µM. recombinant pPAFAH, FP-rhodamine probe fluorescence polarization. Q13093;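 active = inhibition above the mean inhibition across the screen plus 3 SD, cut at about 25% in these data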;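 note: inhibitors block binding of the rhodamine activity-based probe so polarization drops; 0% = enzyme with DMSO and 100% = wells lacking pPAFAH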
# Target sequence (Q13093 whole entry, looked up): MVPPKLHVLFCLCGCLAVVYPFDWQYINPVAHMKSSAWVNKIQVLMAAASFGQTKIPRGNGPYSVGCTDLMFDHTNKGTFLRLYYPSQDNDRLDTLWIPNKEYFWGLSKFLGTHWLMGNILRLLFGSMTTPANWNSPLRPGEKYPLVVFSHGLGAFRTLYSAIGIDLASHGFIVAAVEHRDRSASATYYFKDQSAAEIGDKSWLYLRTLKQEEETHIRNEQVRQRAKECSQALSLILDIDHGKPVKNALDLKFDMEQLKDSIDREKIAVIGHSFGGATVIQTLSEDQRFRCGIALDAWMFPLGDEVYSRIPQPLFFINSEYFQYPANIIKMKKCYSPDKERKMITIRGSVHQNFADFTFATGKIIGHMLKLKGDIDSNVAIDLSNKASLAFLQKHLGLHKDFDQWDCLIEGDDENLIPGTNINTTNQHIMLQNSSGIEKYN
# M18AAP inhibitor – blocks P. falciparum M18 aspartyl aminopeptidase | recombinant PfM18AAP, H-Glu-NHMec fluorogenic cleavage | 290,000 compounds, 1.2% hits | inhibition, % at 7.35 µM;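 active = inhibition above the campaign mean inhibition over all tested compounds plus 3 SD, cut at about 28% in these data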;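 note: 0% = plate median of test compound wells and 100% = 2 mM ZnCl2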
# pPAFAH FP conf – pPAFAH (human) inhibition, confirmed; shares compounds with pPAFAH FP inh; recombinant pPAFAH, FP-Rh probe fluorescence polarization; inhibition, % at 3.39 µM; 2,300 compounds, 72% hits;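 active = mean inhibition of the triplicate above the hit cutoff set for the earlier primary screen, cut at about 25% in these data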;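 note: 0% = enzyme with DMSO and 100% = wells lacking pPAFAH enzyme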
# * = called active by the depositor; ? = inconclusive; . = no result shown. Shown are actives, neighbours in structure and some others; about 3.8% of the full set was active somewhere.
SMILES,PAFAH1B3 inh,PAFAH1B2 inh,DSG3 Ab inh,PAFAH2 inh,pPAFAH FP inh,M18AAP inhibitor,pPAFAH FP conf
O=C(COC(=O)C1CC(=O)N(CCc2ccccc2)C1)c1ccc[nH]1 (configuration not stated),6,6,101,4,10,.,.
N#Cc1c(NC(=O)c2ccccc2Cl)n(Cc2ccccc2)c2nc3ccccc3nc12,63*,53*,98,64*,38*,19,35*
O=C1c2ccccc2C(=O)c2cc(S(=O)(=O)Nc3ccccc3)ccc21,11,6,104,18,37*,-1,34*
NC(=S)NN=Cc1cc(-c2cccc(N)c2)ccn1,.,.,104,.,.,.,.
CCOC(=O)C1(C)C=C(Nc2ccc(O)cc2)C(=O)N1c1ccc(O)cc1 (configuration not stated),8,2,99,7,70*,34*,2
Cc1csc(=Nc2ccc(S(=O)(=O)N3CCOCC3)cc2)n1Cc1ccco1,7,3,112,-2,46*,5,10
Cc1cc(C)c2c(c1)NC(C(=O)O)C1CC=CC21 (configuration not stated),10,19,102,50*,68*,16,33*
COC(=O)C1=CN(Cc2ccccc2)C=C(C(=O)OC)C1c1cc(F)ccc1F,8,6,91,9,0,-8,.
COC(=O)C[C@H]1C[C@H]2c3cc(NC(=O)Nc4ccc(F)cc4)ccc3O[C@H]2[C@@H](CO)O1,.,.,104,.,.,.,.
Cc1nc(C)c(-c2csc(Nc3ccc(Cl)cn3)n2)s1,.,.,102,.,.,.,.
Cc1ccc(NC(=O)C[n+]2ccn(C3=C([O-])c4ccccc4C3=O)c2)cc1,8,3,114,5,10,-15,.
COc1ccc(C(=O)N=C2SC3CS(=O)(=O)CC3N2c2ccc(N(C)C)cc2)cc1OC (configuration not stated),6,1,103,2,6,0,.
O=C(COC(=O)/C=C/c1ccc([N+](=O)[O-])cc1)NC(=O)NC1CCCCC1,-2,3,?,4,6,.,.
CCn1c2ccccc2c2cc(NC(=O)COC(=O)c3ccc(NC(=O)CC#N)cc3)ccc21,-3,5,69*,-12,35*,.,18
CCOC(=O)c1c(C)[nH]c(C)c1S(=O)(=O)N(C)CC(=O)Nc1ccccc1,4,1,.,2,38*,0,4
CC(OC(=O)c1ccc2c(c1)OCO2)C(=O)NC1CCCCC1 (configuration not stated),.,.,105,.,.,.,.
CCOC(=O)NC(=O)C(=CNc1ccc(C)cc1)C(=O)NC(=O)OCC,8,4,93,-4,6,-14,.
Cc1cc(/C=C(\C#N)C(=O)NCC2CCCO2)c(C)n1-c1ccc(Cl)cc1 (configuration not stated),-8,2,95,4,67*,-4,69*
COc1ccc(S(=O)(=O)N2CCCC(C(F)(F)F)C2)cc1 (configuration not stated),10,13,101,4,1,0,.
CC1CC1C(=O)OCC(=O)Nc1ccc(N=Nc2ccccc2)cc1 (configuration not stated),4,3,98,85*,69*,2,65*
O=C(N1CCCC1)C12CC3CC(CC(C3)C1)C2,-3,8,97,3,-5,4,.
COc1cccc(=O)c2c(C)n(CC(=O)c3ccccc3)c(C)c12,7,2,.,8,38*,2,16
O=C(Nc1cccn(Cc2cccc(F)c2)c1=O)NC1CCCCC1,2,-3,95,0,3,1,.
Cc1cccc(C2=NN(c3ccc(Br)cc3)[C@@H](C(=O)N3CCOC3=O)[C@@H]2c2ccc(Cl)cc2)c1,2,-3,93,1,9,.,.
CC(CCC(C)C(C)(C)C)[C@@H]1CC[C@H]2C3C[C@H](OS(O)(=S)=S)[C@H]4C[C@H](OS(O)(=S)=S)[C@@H](OS(O)(=S)=S)C[C@]4(C)[C@H]3CC[C@]12C (some centres not stated) (tested in a mixture with another compound),-18,-7,100,-33,36*,.,23
SMILES,PAFAH1B3 inh,PAFAH1B2 inh,DSG3 Ab inh,PAFAH2 inh,pPAFAH FP inh,M18AAP inhibitor,pPAFAH FP conf
COc1cccc2c1C(=O)c1c(O)c3c(c(O)c1C2=O)C[C@@](O)(C(=O)CO)C[C@@H]3O[C@H]1C[C@H](N)[C@H](O)[C@H](C)O1,19,41*,.,46*,58*,28*,45*
Cc1csc(=Nc2cccnc2)n1Cc1ccco1,16,0,99,-5,-9,-2,.
COc1cc(/C=N/NC(=O)C(Cc2c[nH]c3ccccc23)NC(=O)OCC(C)C)cc([N+](=O)[O-])c1O (configuration not stated),5,17,99,9,37*,6,31*
C/C(CCC1CC(C)(C)OC1=O)=N\NC(N)=S (configuration not stated),6,1,.,-3,-1,14,.
COc1ccccc1NC(=O)CSc1nnnn1Cc1ccccc1,2,0,116,2,-4,3,.
CN(CC(=O)Nc1cccc(Cl)c1)S(=O)(=O)/C=C/c1ccccc1,.,.,96,.,.,.,.
CCCC1=Nc2cc(C(=O)NCCCN3CCN(C)CC3)ccc2Sc2ccccc21,6,3,98,-4,34*,2,6
O=C(NCc1ccccc1)c1ccc2c(=O)[nH]c3c(C(=O)NCC4CCCO4)sc(=S)n3c2c1 (configuration not stated),34*,35*,117,54*,63*,2,81*
CCn1cc(/C=C(\NC(=O)c2ccccc2OC)C(=O)NCCN2CCOCC2)c2ccccc21,.,.,99,.,.,.,.
Cc1cccc(C(=O)NCC(=O)NC(C)CCc2ccccc2)c1 (configuration not stated),13,3,93,1,2,4,.
C/C(=N\NC(=O)c1cc2ccccc2cc1O)c1cc2ccccc2o1,8,9,94,11,41*,13,34*
CC(=O)N1c2ccc(S(=O)(=O)N3CCC(C(=O)Nc4cccc(Cl)c4)CC3)cc2CC1C (configuration not stated),6,2,108,-2,39*,1,8
S=c1[nH]nc(-c2cc(-c3ccccc3)n[nH]2)n1/N=C/c1ccc(Br)s1,14,10,.,27,54*,6,70*
Cn1c(=O)c2c(ncn2CC2OCCO2)n(C)c1=O,6,0,103,3,0,3,.
COc1ccc(C(=O)NC2CC2)cc1OC1CCN(Cc2ccc(F)c(F)c2)CC1,10,0,93,0,7,-2,.
